# Results published in the supplement of paper PMC10849652.
# The full data set covers some 7,900 targets. This sample favours those with a hit. About 0.6% of all pairs of compound and target were hits. A number with no mark means an inactive call.
# What was measured:
# Test in all cases: log2 fold change, soluble protein after heating vs DMSO (PISA); higher = thermal stabilisation; K562 cells, 10 uM, 30 min; active = over 0.2 and 3.5 SD of the protein, either way, in both replicates (recomputed)
# [1] = compound: Cc1ccc(NC(=O)c2ccc(CN3CC[C@H](N(C)C)C3)c(C(F)(F)F)c2)cc1Nc1nccc(-c2cncnc2)n1 [bafetinib]
# Method in brief: (§1)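 Soluble protein was defined as the supernatant after 21,000xg for 90 min. It came from K562 cells at 2×10^6 cells/mL given 10 μM compound for 30 min, heated in aliquots for 3 min across 48°C-58°C, pooled, and extracted in PBS with 0.5% NP-40 at 4°C, and was quantified by TMTpro 16plex LC-MS/MS with equalised channel sums. Thermal stability against control samples, from duplicates, is reported as log2 fold change.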
# [2] = compound: Cc1cccc(CC(=O)N2CCc3c2ccc(-c2cn(C)c4ncnc(N)c24)c3F)n1
# Method in brief: as §1
# [3] = compound: Cc1cn(-c2cc(NC(=O)c3ccc(C)c(Nc4nccc(-c5cccnc5)n4)c3)cc(C(F)(F)F)c2)cn1 [nilotinib]
# Method in brief: as §1
# [4] = compound: Cc1nc(Nc2n[nH]c3c2CN(C(=O)N[C@H](CN(C)C)c2ccccc2)C3(C)C)c2sccc2n1
# Method in brief: as §1
# [5] = compound: Cc1nc(Nc2ncc(C(=O)Nc3c(C)cccc3Cl)s2)cc(N2CCN(CCO)CC2)n1 [dasatinib]
# Method in brief: as §1
# [6] = compound: Cc1ncc(-c2ccnc(Nc3ccc(S(C)(=O)=O)cc3)n2)n1C(C)C
# Method in brief: as §1
# [7] = compound: Cn1cc(-c2ccc3c(c2)CCN3C(=O)Cc2cccc(C(F)(F)F)c2)c2c(N)ncnc21
# Method in brief: as §1
# [8] = compound: Cn1cc(-c2ccc3nnc(C(F)(F)c4ccc5ncccc5c4)n3n2)cn1
# Method in brief: as §1
# [9] = compound: Cn1cncc1[C@@](N)(c1ccc(Cl)cc1)c1ccc2c(c1)c(-c1cccc(Cl)c1)cc(=O)n2C [tipifarnib]
# Method in brief: as §1
# [10] = compound: FC(F)(F)c1ccc(/C=C/c2nc(COc3ccc(CCCCn4ccnn4)cc3)co2)cc1 [mubritinib]
# Method in brief: as §1
# [11] = compound: NC(=O)Nc1cc(-c2cccc(F)c2)sc1C(=O)N[C@H]1CCCNC1
# Method in brief: as §1
# [12] = compound: NC(=O)c1cnc(N[C@@H]2CCCC[C@@H]2N)nc1Nc1cccc(-n2nccn2)c1
# Method in brief: as §1
# [13] = compound: NC1(c2ccc(-c3nc4ccn5c(=O)[nH]nc5c4cc3-c3ccccc3)cc2)CCC1
# Method in brief: as §1
# [14] = compound: NCC(=O)Nc1ccc(-n2nc(C(F)(F)F)cc2-c2ccc3c(ccc4ccccc43)c2)cc1
# Method in brief: as §1
# [15] = compound: Nc1ccccc1NC(=O)c1ccc(CNC(=O)OCc2cccnc2)cc1 [entinostat]
# Method in brief: as §1
# [16] = compound: O=C(CCCCCCC(=O)Nc1ccccc1)NO [vorinostat]
# Method in brief: as §1
# [17] = compound: O=C(CCCCCCNC(=O)c1cnc(N(c2ccccc2)c2ccccc2Cl)nc1)NO [citarinostat]
# Method in brief: as §1
# [18] = compound: O=C(O)c1ccc2c(c1)nc(Nc1cccc(Cl)c1)c1ccncc12 [silmitasertib]
# Method in brief: as §1
# [19] = compound: O=C1NC(=O)C(c2cnc3ccccn23)=C1c1cn2c3c(cc(F)cc13)CN(C(=O)N1CCCCC1)CC2
# Method in brief: as §1
# [20] = compound: c1cc(OCCN2CCCCC2)cc(-c2n[nH]c3ccc(-c4nnc[nH]4)cc23)c1
# Method in brief: as §1
# Chain of UniProt Q8WVP7 (Q8WVP7 whole entry, looked up): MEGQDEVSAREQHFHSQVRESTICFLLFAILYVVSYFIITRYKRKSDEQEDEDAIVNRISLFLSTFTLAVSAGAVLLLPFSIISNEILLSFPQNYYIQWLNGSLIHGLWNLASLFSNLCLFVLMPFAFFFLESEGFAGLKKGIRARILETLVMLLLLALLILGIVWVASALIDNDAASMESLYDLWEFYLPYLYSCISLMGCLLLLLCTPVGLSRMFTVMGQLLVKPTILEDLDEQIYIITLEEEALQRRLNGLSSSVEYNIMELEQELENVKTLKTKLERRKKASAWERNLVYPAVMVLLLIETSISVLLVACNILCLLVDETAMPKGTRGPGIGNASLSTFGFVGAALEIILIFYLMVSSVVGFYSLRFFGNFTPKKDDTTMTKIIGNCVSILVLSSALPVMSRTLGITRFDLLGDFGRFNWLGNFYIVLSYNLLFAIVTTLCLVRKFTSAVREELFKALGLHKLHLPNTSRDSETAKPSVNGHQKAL
# Chain of UniProt Q9NQX7 (Q9NQX7 whole entry, looked up): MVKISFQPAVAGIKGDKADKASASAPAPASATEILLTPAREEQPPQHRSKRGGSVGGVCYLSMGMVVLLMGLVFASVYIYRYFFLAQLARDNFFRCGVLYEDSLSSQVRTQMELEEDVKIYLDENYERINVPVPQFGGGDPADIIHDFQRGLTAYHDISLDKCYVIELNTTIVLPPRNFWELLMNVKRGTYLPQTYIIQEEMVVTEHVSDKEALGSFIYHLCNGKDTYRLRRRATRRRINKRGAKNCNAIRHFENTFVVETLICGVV
# Chain of UniProt Q8NHS3 (Q8NHS3 whole entry, looked up): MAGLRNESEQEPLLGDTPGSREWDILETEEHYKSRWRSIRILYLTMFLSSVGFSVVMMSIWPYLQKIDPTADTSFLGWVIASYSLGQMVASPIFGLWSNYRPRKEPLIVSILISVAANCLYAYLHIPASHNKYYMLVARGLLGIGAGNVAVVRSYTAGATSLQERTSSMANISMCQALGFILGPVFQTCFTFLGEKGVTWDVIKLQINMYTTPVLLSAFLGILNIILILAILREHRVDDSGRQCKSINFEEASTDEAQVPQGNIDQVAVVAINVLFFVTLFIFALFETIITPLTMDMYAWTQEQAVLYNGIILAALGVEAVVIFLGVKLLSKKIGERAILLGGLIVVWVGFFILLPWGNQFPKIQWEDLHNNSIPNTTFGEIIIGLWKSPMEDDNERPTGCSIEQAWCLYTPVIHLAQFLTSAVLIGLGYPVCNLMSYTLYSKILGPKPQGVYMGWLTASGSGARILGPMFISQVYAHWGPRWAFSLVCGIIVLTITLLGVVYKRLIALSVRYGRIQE
# Chain of UniProt Q96G25 (Q96G25 whole entry, looked up): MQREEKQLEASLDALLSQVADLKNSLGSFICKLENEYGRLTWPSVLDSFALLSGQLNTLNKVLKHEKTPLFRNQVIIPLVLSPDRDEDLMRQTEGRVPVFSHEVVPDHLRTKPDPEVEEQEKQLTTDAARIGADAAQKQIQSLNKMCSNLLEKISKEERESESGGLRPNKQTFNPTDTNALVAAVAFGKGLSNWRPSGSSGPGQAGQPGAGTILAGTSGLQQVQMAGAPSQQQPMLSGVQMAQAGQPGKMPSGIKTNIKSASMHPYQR
# Chain of UniProt Q8N108 (Q8N108 whole entry, looked up): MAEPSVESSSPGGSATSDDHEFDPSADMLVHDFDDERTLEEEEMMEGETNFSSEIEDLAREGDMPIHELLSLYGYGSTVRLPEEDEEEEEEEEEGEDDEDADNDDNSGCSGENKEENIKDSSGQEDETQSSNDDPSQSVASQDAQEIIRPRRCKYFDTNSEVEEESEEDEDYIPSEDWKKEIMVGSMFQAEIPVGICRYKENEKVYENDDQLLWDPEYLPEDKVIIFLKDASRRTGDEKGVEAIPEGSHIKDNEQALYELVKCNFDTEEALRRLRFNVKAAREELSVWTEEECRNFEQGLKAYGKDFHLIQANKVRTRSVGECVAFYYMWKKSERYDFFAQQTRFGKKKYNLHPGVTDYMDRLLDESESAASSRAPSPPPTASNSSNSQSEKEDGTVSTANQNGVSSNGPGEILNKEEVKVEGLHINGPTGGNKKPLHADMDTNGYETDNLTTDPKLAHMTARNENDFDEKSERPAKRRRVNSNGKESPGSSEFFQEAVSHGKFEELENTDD
# Chain of UniProt Q92551 (Q92551 whole entry, looked up): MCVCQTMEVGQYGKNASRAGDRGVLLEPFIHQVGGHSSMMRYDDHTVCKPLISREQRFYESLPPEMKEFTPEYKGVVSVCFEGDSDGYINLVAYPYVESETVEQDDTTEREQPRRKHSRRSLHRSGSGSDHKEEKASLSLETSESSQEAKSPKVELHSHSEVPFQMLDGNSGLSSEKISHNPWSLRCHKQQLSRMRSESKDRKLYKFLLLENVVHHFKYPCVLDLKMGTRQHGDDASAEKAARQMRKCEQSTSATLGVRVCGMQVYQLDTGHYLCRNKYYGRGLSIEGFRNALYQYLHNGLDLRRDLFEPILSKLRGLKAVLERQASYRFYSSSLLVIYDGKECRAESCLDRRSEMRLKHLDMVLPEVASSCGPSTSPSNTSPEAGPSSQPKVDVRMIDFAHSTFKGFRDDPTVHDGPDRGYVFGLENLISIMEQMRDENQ
# Chain of UniProt O15066 (O15066 whole entry, looked up): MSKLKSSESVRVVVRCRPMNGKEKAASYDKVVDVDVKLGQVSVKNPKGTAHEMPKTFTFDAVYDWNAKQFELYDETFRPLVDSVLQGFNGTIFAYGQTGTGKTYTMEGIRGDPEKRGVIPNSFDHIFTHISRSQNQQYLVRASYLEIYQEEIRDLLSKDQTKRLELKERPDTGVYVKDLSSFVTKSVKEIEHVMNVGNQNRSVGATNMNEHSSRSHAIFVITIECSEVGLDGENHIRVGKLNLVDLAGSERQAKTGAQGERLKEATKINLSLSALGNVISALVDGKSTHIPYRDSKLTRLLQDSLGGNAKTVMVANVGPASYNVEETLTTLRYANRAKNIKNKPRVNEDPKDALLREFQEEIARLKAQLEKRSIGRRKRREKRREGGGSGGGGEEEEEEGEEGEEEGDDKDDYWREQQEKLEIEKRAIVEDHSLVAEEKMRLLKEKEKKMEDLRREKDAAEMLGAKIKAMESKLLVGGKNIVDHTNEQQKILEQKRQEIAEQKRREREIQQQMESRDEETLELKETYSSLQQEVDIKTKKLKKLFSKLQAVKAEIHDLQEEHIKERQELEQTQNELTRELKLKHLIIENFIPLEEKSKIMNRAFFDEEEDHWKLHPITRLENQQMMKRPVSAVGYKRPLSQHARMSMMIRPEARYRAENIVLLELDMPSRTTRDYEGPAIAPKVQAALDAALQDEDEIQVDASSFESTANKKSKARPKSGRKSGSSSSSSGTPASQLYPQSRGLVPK
# Chain of UniProt Q9H6K1 (Q9H6K1 whole entry, looked up): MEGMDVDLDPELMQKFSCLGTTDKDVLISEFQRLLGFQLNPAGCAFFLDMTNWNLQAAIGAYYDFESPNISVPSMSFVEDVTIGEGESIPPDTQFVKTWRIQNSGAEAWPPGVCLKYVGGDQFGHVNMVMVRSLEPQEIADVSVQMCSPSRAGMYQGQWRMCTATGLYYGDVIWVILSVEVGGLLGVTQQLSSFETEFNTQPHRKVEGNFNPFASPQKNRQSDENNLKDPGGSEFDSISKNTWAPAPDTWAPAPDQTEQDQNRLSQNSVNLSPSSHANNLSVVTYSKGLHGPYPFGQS
# Chain of UniProt Q14680 (Q14680 whole entry, looked up): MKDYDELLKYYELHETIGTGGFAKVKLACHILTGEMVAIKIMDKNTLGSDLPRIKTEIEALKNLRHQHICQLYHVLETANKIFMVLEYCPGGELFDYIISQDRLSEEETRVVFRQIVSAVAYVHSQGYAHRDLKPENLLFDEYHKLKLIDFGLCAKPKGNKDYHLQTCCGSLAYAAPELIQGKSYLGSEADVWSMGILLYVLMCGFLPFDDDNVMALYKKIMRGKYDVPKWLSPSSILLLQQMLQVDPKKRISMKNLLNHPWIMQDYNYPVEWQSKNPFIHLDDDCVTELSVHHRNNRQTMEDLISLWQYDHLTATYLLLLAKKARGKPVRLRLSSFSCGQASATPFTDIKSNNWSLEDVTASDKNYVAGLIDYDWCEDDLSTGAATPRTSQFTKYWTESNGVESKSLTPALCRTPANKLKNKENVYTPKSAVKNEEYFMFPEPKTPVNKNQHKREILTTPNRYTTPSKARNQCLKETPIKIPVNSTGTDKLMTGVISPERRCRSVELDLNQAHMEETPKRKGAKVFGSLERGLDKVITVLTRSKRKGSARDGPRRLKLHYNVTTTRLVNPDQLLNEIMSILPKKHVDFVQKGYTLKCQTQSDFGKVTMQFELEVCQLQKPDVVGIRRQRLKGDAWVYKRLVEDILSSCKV
# Chain of UniProt Q96PV6 (Q96PV6 whole entry, looked up): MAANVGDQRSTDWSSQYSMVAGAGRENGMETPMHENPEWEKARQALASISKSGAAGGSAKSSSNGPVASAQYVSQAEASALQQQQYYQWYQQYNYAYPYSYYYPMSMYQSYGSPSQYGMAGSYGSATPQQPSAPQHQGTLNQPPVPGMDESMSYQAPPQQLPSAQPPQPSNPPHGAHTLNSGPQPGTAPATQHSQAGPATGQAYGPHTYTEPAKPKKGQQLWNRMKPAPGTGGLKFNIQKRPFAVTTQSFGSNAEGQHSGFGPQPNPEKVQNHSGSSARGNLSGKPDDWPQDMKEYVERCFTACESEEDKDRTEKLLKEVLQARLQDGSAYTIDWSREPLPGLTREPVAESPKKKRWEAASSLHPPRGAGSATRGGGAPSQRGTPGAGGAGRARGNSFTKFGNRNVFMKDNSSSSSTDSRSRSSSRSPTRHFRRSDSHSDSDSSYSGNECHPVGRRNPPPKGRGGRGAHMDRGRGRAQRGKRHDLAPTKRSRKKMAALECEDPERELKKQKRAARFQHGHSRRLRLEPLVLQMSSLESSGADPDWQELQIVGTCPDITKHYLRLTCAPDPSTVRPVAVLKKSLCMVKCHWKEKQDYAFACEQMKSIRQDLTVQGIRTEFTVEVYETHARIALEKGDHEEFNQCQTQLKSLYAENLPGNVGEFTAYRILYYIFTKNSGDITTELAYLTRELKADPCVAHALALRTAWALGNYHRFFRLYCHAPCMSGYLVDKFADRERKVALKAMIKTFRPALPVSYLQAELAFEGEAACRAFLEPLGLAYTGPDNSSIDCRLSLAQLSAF
Target,log2 fold change [1],log2 fold change [2],log2 fold change [3],log2 fold change [4],log2 fold change [5],log2 fold change [6],log2 fold change [7],log2 fold change [8],log2 fold change [9],log2 fold change [10],log2 fold change [11],log2 fold change [12],log2 fold change [13],log2 fold change [14],log2 fold change [15],log2 fold change [16],log2 fold change [17],log2 fold change [18],log2 fold change [19],log2 fold change [20]
IMMT isoform 2 (UniProt Q16891),-0.081,0.11,-0.007,-0.002,0.144,-0.022,-0.037,0.037,0.065,0.066,0,-0.045,-0.044,-0.066,0.039,0.159,0.042,-0.066,0.064,0.008
MIER1 isoform 12 (UniProt Q8N108),-0.016,0.031,0.012,-0.083,-0.028,-0.061,0.056,-0.041,-0.004,0.052,-0.026,-0.03,-0.074,-0.025,0.292 (active),0.28 (active),0.273 (active),-0.017,-0.066,-0.061
MAP3K20 (UniProt Q9NYL2),-0.246 (active),0.039,-0.216,0.057,-0.712 (active),-0.079,-0.065,-0.019,-0.013,-0.041,-0.008,0.035,-0.012,-0.03,0.019,0,0.002,0.031,0.026,-0.09
LMBRD2 (UniProt Q68DH5),-0.142,-0.006,-0.048,0.041,0.019,-0.028,-0.03,0.043,0.189,-0.007,0.028,0.044,0.099,-0.025,-0.011,-0.015,0.057,-0.049,-0.09,-0.005
LENG8 (UniProt Q96PV6),-0.088,0.112,0.006,-0.036,-0.388,-0.146,-0.039,-0.031,–,0.032,-0.012,-0.075,0.042,-0.198,0.085,0.298,0,0.09,-0.144,-0.091
IKZF1 isoform 2 (UniProt Q13422),-0.217,–,0.101,-0.018,–,0.043,-0.026,0.015,–,-0.024,0.06,–,-0.109,0.036,-0.006,–,–,0.063,–,–
MED7 (UniProt O43513),0.191,–,-0.029,-0.041,-0.063,0.094,-0.05,0.069,0.271,–,0.034,0.122,–,-0.041,-0.16,–,–,–,-0.085,–
MELK (UniProt Q14680),-0.06,0.086,0.033,-1.04 (active),-0.149,0.14,-0.092,–,0.097,–,-0.384,-0.128,–,–,-0.052,0.062,-0.001,–,-0.016,-0.366
ITM2C (UniProt Q9NQX7),-0.064,-0.127,0.099,-0.018,0.024,0.127,0.09,0.038,0.039,–,-0.309,-0.009,–,-0.133,0.164,-0.032,–,–,0.029,–
ILRUN (UniProt Q9H6K1),-0.05,–,-0.01,-0.086,-0.08,0.258 (active),-0.013,-0.039,-0.023,0.029,-0.213,-0.09,-0.128,-0.025,0.024,–,0.027,0.014,-0.059,-0.01
MED8 isoform 2 (UniProt Q96G25),-0.026,–,0.016,-0.015,0.034,-0.171,-0.086,0.013,0.012,-0.059,0.048,0.2,0.038,0.303,-0.107,–,0.035,0.079,-0.043,-0.092
KIF3B (UniProt O15066),0.007,0.122,–,–,-0.06,–,0.002,-0.048,-0.07,0.115,-0.016,-0.029,-0.091,-0.128,-0.016,-0.179,0.053,-0.086,-0.112,0.215
IP6K1 (UniProt Q92551),0.02,0.033,–,–,-0.361,–,0.024,0.116,-0.038,0.137,-0.039,-0.253,-0.457,–,0.089,0.138,-0.02,-0.059,-0.048,0.858 (active)
LMBR1 isoform 3 (UniProt Q8WVP7),-0.182,0.007,–,–,0.012,–,0.093,-0.143,-0.044,0.063,0.047,-0.11,-0.104,-0.048,0.071,-0.016,–,0.014,-0.141,–
METAP1D (UniProt Q6UB28),-0.089,–,-0.114,0.036,0.007,0.079,-0.034,-0.071,-0.023,0.028,0.061,0.252,-0.033,0.073,-0.071,–,0.098,0.064,-0.099,-0.04
MFSD8 (UniProt Q8NHS3),-0.006,-0.12,–,–,0.061,–,-0.007,0.017,-0.042,-0.002,–,0.02,-0.115,-0.076,–,-0.008,-0.003,0.069,-0.007,-0.129
LAPTM4B (UniProt Q86VI4),0.024,-0.137,–,–,–,–,–,–,–,0.017,-0.109,–,0.116,–,-0.126,-0.064,0.092,0.025,–,-0.178
